# Results as given in ChEMBL document CHEMBL4513216, “Probing the Open Global Health Chemical Diversity Library for Multistage-Active Starting Points for Next-Generation Antimalarials” (ACS Infect Dis, 2020).
# Screen size: about 69,000 compounds; about 8,600 (12%) showed an effect of 50% or more. Many of the other results were omitted from the sample, so strong results are more common in it than they were.
# System: Plasmodium berghei
# Test: Screen against P. berghei liver stage (PbLuc), transformed with Luciferase, at 10uM
# Type: functional, HepG2
# Settings: tested at 10 uM
row,Compound,INHIBITION [%]
1,COCc1cnc2n1CCN(C(=O)c1ccc3ccccc3n1)C2C (stereo not given),61.1
2,CCc1ncc(C(=O)N2CCCC2Cn2cccn2)s1 (stereo not given),49.8
3,O=c1cc(N2CCNCC2)cnn1CCCn1cccn1,49.9
4,Cc1nn(C)c2c(N(C)Cc3ccco3)nc(C3CC3)nc12,19.7
5,COCC(=O)NC[C@]12COC[C@H]1CN(Cc1ccc3c(c1)OCO3)C2,0.453
6,Cc1cc(-c2nnn(CCNS(C)(=O)=O)n2)ccc1F,31.8
7,CN(CCN1CCOCC1)C(=O)CCc1cccc(Cl)c1,-3.16
8,O=C1CC(c2ccc3c(c2)OCO3)c2snc(C(=O)O)c2N1 (stereo not given),15.1
9,O=C(O)CCN(Cc1ccc(F)c(F)c1)C(=O)C1CC1,40.1
10,CC(C)c1nc(CN(C)C2CCN(CCc3ccncc3)C2)no1 (stereo not given),-16
11,Cc1n[nH]cc1CNc1ccc2c(c1)CN(C(=O)OC(C)(C)C)CC2,80.1
12,CN1CCN(C(=O)c2cc3sccc3n2Cc2ccccc2Cl)CC1,11.7
13,CC(C)c1cc(C(=O)N2CCOC3(CCCC3)C2)no1,50.4
14,CCn1cnnc1CNC(=O)N1CCN(c2ccccc2O)CC1,36.1
15,Cc1cc(C(=O)NCCC(C)C)ccc1NS(C)(=O)=O,65.6
16,Nc1nc2c(c(NCc3ccc(C(=O)N4CCCC4)cc3)n1)CCCC2,63.8
17,Cn1cc(NS(=O)(=O)c2ccc(C(F)(F)F)cc2)ccc1=O,60.5
18,CC(C)c1nnc2n1CCN(Cc1ncc(-c3ccccc3)o1)C2,38.85
19,CNC(=O)c1nnc2ccc(N3CCOCC3)cc2n1,-12.2
20,Cc1nnc(CN(C)CC2CCCN2c2cccnn2)o1 (stereo not given),19.5
21,O=C(NCc1nccn1CCc1ccccc1)NCC1CCC1,44.5
22,Cc1nc(C2CCCN2CC(=O)NCCOc2cccc(F)c2)no1 (stereo not given),2.8815
23,CC(CNC(=O)c1cc(Cl)ccc1F)N1CCCC1 (stereo not given),33.8
24,CN(C)C(=O)c1cccc(CN2CCOC(Cn3cncn3)C2)c1 (stereo not given),41.5
25,C[C@@H](NCc1cccc(Cl)c1)c1onc(-c2ccc(F)cc2)c1C(=O)O,-3.58

row,Compound,INHIBITION [%]
1,CC(NC(=O)NCCn1ccnc1)c1ccc2c(c1)OCCO2 (stereo not given),31.8
2,C=C(C)COc1cccc(C(=O)NCCCc2nnn[nH]2)c1,9.41
3,CC(NC(=O)CN1CCN(c2ccncc2Cl)CC1)c1ccco1 (stereo not given),71.3
4,Cc1cc(C(=O)N2CCCC3(COCCN(c4ncccn4)C3)C2)[nH]n1 (stereo not given),33.4
5,CCN(Cc1ccc2c(c1)OCO2)C(=O)Cn1cccnc1=O,37.9
6,Cc1cccc(=O)n1CCC(=O)N(C)Cc1cccc2ncccc12,33.1
7,NC(=O)COc1ccc(CN2CCC(O)(CN3CCCCC3)C2)cc1Cl (stereo not given),50.5
8,Cc1ccc(CNC(=O)c2cc(Cn3ccnc3C(C)C)[nH]n2)o1,63
9,Cc1nc(N2CCCC2)nc2c1CCN(C(=O)CN(C)C)CC2,20.1
10,CCC(C)N(Cc1cnc(NC(C)C)nc1)Cc1ccsc1 (stereo not given),30.4
11,CCOc1ccccc1C(CC(=O)Nc1ncc(C)s1)NC(C)=O (stereo not given),39.3
12,COCCN(C)c1ccc(NCc2cccnc2)nc1,15.1
13,O=C1CCCN1CCN1CCCCC1Cn1cncn1 (stereo not given),-19.2
14,CC(C)C(N)CNS(=O)(=O)Cc1cccc2cccnc12 (stereo not given),24.2
15,Cc1csc(CN(C)C(=O)Nc2cnn(CC3CCCO3)c2)n1 (stereo not given),0.825
16,CCc1c(C)n(CC(=O)OC)c2nc3ccccc3n2c1=O,15
17,COc1ccnc(CNc2nc(C)nc3ccsc23)c1,76.9
18,CCN1CCN(c2ccc(C(=O)NCCOC)cc2F)CC1,76.7
19,COc1ccc(CNCC(C)Oc2ccccn2)cc1Br (stereo not given),-33.2
20,COc1ccc(F)cc1C(=O)C1CCCN(Cc2cnc(C)s2)C1 (stereo not given),47.2
21,Cc1nc(CC(=O)N2CCC(c3ccn4nccc4n3)CC2)cs1,23.9
22,CCNc1nc(N(C)C)nc(-n2cnc(SC)n2)n1,46.1
23,COc1ccc(F)cc1C(=O)N(C)[C@@H]1CC[C@@H](O)[C@@H]1O,-42
24,CC(C)N1[C@H](Cn2cccn2)C[C@@H]2CN(C3CCOCC3)CC[C@@H]21,33
25,Cc1cc(CNC(=O)N2CCN(c3nc(C)c(C)s3)CC2)no1,42.6

row,Compound,INHIBITION [%]
1,Cc1ncc(-c2ccccn2)c(CCNC(=O)CCC2CCCO2)n1 (stereo not given),28.5
2,CCCc1nc(N2CCCC(CCOC)C2)c2cnn(C)c2n1 (stereo not given),40.6
3,CN1[C@H](Cn2cncn2)C[C@@H]2CN(Cc3cccc(C#N)c3)CC[C@@H]21,20.1
4,COCC(O)CN1CC(C)(C)CN(C(=O)CCc2ccccc2)CC1=O (stereo not given),-39.8
5,Cc1nn2c(NC(=O)CSc3ncccn3)csc2nc1=O,3.77
6,OCC1CCCN1c1cc(NCc2ccccn2)ncn1 (stereo not given),-41.6
7,COc1cc(C)ccc1OCc1nc(C(=O)N2CCCNC(=O)C2)co1,63.8
8,CC(O)CN1CCN(C(=O)c2cnc(OC(C)C)c(Cl)c2)CC1 (stereo not given),40.5
9,CC/C=C(\C)CN1CCC(CNC(=O)c2ccnc(N)c2)C1 (stereo not given),-5.8
10,Cc1nc(CN(C)C2CCN(CCCOc3ccccc3)C2)no1 (stereo not given),31.9
11,Cc1cc(CN2CCC(CNS(=O)(=O)c3ccccc3F)CC2)c(C)o1,14.4
12,Cc1noc(NC(=O)CCNC(=O)c2ccc(Br)cc2)n1,14.1
13,Cc1nnc(N2C[C@H](C(=O)NCC3CC3)[C@@H]3CCO[C@@H]3C2)s1,-19.7
14,Cc1ccc(CN2Cc3c(cnn3C)C(COCC3CC3)C2)s1 (stereo not given),65.6
15,CCN1CCC2(CC1)CC(NC(=O)c1c[nH]cn1)c1ccccc1O2 (stereo not given),44.8
16,CC(C)Cn1cc2nc(N3CCCC(C)C3)[nH]cc-2c1=O (stereo not given),-40.4
17,O=C(c1nn[nH]c1Nc1ccc(Cl)cc1)N1CCCCCC1,72
18,CC(=O)OCc1ccc(CN2CCCCCC2c2cc(C)no2)o1 (stereo not given),18.3
19,Cc1ccc(C2(O)CCN(C(=O)c3ccc(S(N)(=O)=O)cc3)CC2)nc1,38
20,CCC(C)[C@H](N)c1nnc(SCC(=O)Nc2ccc(C)cc2C)o1 (stereo not given in full),40.4
21,CCc1nc(C2CCCN2CCC(=O)N2CCc3ccccc32)no1 (stereo not given),46.2
22,Cc1noc(C)c1C(=O)N1CCCCC1c1cc(C)n2ccnc2n1 (stereo not given),30.4
23,COCCN1CC[C@]2(CN(C(=O)c3ccc[nH]3)C[C@H]2C)C1=O,61.3
24,CCc1cc(O)n2nc(C3CCCN3C(=O)c3ccccn3)cc2n1 (stereo not given),18.85
25,CC(=O)c1cccc(OCCCC(=O)N(C)CCC(F)(F)F)c1,57.3
